Sfp inh: Sfp phosphopantetheinyl transferase inhibition | Q9F4F7 | Biochemical Sfp PPTase activity, qHTS | Potency, µM, for inactives: largest response in the series, negative = inhibition, usual class: inhibitors | 310,000 tested, 3.5% active | AID 1490;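 also: the enzyme is Sfp with the accession as filed and its product quenches rhodamine fluorescence; 0% = enzyme reaction without inhibitor and -100% = no enzyme wells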
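With Hepes-Na pH 7.6 buffer containing 10 mM MgCl2, Sfp (15 nM) modified BHQ-2-YbbR (12.5 uM) using rhodamine-CoA (5 uM). Two reads 30 minutes apart at 525/598 nm yielded each well's rate.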
Gal4-VP16 FLuc: counter-screen for ROR gamma inhibitors: Gal4-VP16 reporter. AID 2546. 310,000 tested, 3.5% active. Potency, µM (top dose mostly 53.6 µM), without a hit: at the highest dose activity, negative = inhibition, hits mostly inhibitors. Drosophila S2 Gal4-VP16 UAS-luciferase, luminescence, 20 h;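 also: Gal4-VP16 expression switched on by copper sulfate through the metallothionein promoter; nearly all actives have a fitted effect of over 50% in size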
RORg inh: ROR gamma (mouse) transcription inhibition; Potency, µM (titrated, usually from 53.6 µM), for inactives: at the highest dose activity change, negative = inhibition, usual class: inhibitors; P51450; 310,000 tested, 5.4% active; Drosophila S2 Gal4-RORgamma UAS-luciferase reporter, 20 h; also: nearly all actives have a fitted effect of over 60% in size
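In this cell-based reporter format, copper sulfate (700 uM final) drives Gal4–ROR gamma fusion expression from a metallothionein promoter in Drosophila Schneider cells; compounds preincubated 1 hr, reporter read after 20 hr at ambient temperature.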
ALDH1A1 inh: blocks purified human ALDH1A1 activity. Purified ALDH1A1, NADH fluorescence, propionaldehyde substrate. AID 1030. P00352. Potency, µM (top dose mostly 75.3 µM), for the others: at the highest dose activity, negative = inhibition, usual class: inhibitors. 220,000 tested, 7.3% active; active = well fitted inhibition curve with a large enough effect, not every such curve was filed as active; inconclusive = small, poorly fitted or top-dose-only effect, or another doubt; inactive = no such curve, though single readings can be large or run the other way;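 also: plate controls were no enzyme wells and a reference inhibitor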
PLK1 PBD inh: inhibitors of human PLK1 polo-box domain binding | 360,000 tested, 2.8% active | Potency, µM, for the others: max response, negative = inhibition, most hits filed as inhibitors | P53350 | Plk1 PBD binding of FITC phosphopeptide, fluorescence polarization; also: series mostly up to about 57 µM; nearly all actives have a fitted effect of over 65% in size
Target sequence (P53350 whole entry, looked up, the tested form may be a part): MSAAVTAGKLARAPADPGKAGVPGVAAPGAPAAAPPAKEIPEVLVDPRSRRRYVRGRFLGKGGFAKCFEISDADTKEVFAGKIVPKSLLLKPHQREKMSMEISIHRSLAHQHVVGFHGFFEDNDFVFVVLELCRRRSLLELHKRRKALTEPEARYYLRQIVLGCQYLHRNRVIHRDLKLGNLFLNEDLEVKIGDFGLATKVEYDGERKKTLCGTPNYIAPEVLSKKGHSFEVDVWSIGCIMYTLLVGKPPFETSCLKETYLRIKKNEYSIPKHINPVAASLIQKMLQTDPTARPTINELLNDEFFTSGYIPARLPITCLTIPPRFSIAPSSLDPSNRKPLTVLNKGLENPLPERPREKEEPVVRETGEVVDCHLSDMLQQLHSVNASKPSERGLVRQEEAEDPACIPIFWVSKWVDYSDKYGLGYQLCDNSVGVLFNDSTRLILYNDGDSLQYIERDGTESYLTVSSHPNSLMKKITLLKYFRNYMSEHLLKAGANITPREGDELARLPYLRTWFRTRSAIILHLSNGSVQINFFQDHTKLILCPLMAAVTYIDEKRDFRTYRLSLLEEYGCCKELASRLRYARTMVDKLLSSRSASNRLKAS
The depositor's hits bear a star; u = inconclusive; x = not tested or not shown; [ ] = another dose, or the depositor's remark. This is a sample that favours compounds with a hit; in the whole collection about 12% have one here. Unless noted, calls follow the shape of the dose curve; as a rule, active = well fitted curve in the direction sought with a large enough effect; inconclusive = small, poorly fitted or top-dose-only effect, or another doubt; inactive = no such curve, though single readings can be large; an effect the other way counts as inactive or inconclusive. Unless noted, % is scaled to controls: 0 for no effect and ±100 for the full control effect; potency is read from the fitted curve at half-maximal effect.

SMILES | Sfp inh | Gal4-VP16 FLuc | RORg inh | ALDH1A1 inh | PLK1 PBD inh
O=C(O)c1ccc(Nc2nc(-c3ccccc3)nc3ccccc23)cc1 | 1.8% | -7.4% | -0.1% | x | 18.9µM*
Cc1cc2oc(=O)cc(CSc3nc(N)cc(N)n3)c2cc1C(C)C | -7.7% | 16.8% | 14.5% | 17.8µM* | 0.2%
OC(c1ccccc1)c1nc2ccccc2s1 (centres undefined) | -2.9% | 1.9% | -40.0% | 6.5% | 11.9µM*
FC(F)(F)c1cnc(NNC(=S)Nc2ccc(Cl)cc2)c(Cl)c1 | -12.2% | 7.94µM* | 5.62µM* | 5.01µM* | -13.6%
Cc1cccc(C(=O)NC(=S)NNC(=O)Cc2ccccc2)c1 | 12.8% | -14.5% | 10µM* | u | -10.0%
O=c1c(N=Nc2ccc(O)cc2)c(-c2ccccc2)[nH]n1-c1ccc([N+](=O)[O-])cc1 | 11.1% | -1.6% | -1.0% | -13.4% | -16.4%
NC1=NC2C(N=C(Br)N2[C@@H]2O[C@H]3COP(=O)(O)O[C@@H]3[C@@H]2O)C(=O)N1 (some centres undefined) | 4.4% | -6.5% | -6.8% | 8.9% | x
Cc1cccc(N2CCN(C(=O)CSCc3c(C)noc3C)CC2)c1C | -6.3% | 10µM* | u | -3.9% | -0.9%
Cn1c(=O)[nH]c(=O)c2c1nc(SCC(O)CCl)n2Cc1ccccc1 (centres undefined) | 39.8µM* | -5.1% | 1.6% | x | 0.0%
C=CCC(C)(O)/C=C/c1ccccc1 (centres undefined) | -5.9% | 7.7% | 3.4% | 1.1% | x
C=CCN1C(=O)C(O)(CC(=O)c2ccc(-n3cccc3)cc2)c2ccccc21 (centres undefined) | -15.6% | 2.0% | 25.6% | 0.501µM* | -7.6%
CC(C)c1ccc(C(=O)NC(=S)NCc2cccnc2)cc1 | -2.3% | u | 2.82µM* | 28.2µM* | -8.2%
COc1ccc2[nH]c(=O)c(CN(Cc3nnnn3Cc3ccc(F)cc3)CC3CCCO3)cc2c1 (centres undefined) | 15.2% | -0.1% | 26.9% | u | -2.1%
Cc1ccc2nc(SC(C)C(=O)Nc3cccc([N+](=O)[O-])c3)[nH]c2c1 (centres undefined) | u | u | 7.2% | -0.9% | -3.3%
CCCCc1ccc(NC(=O)COc2ccc(C(=O)Nc3ccccc3C)cc2)cc1 | 12.6% | 11.2µM* | u | 2.0% | x
Fc1ccc(/C=N/NC(=S)NCCc2ccccc2)cc1F | 9.9% | 8.91µM* | 7.08µM* | x | -11.3%
CCc1nc2c(OCc3cc(Cl)cc(Cl)c3)cccn2c1N(C)C(=O)c1ccc(OC)cc1 | x | x | x | x | -7.8%
S=C(Nc1ccc2nccnc2c1)N1CCOCC1 | 35.5µM* | u | 3.5% | -10.9% | -10.7%
Cc1ccc(-c2nn(-c3cccc(F)c3)cc2CN(Cc2nccn2C)C(C)C)o1 | 39.8µM* | u | 5.62µM* | u | -12.5%
O=C(CN1CCN(S(=O)(=O)c2ccc(Br)cc2)CC1)Nc1ccc(F)cc1 | 19.5% | 5.0% | u | 31.6µM* | 2.7%
O=C(O)c1ccc(-n2ncc(Cl)c(Cl)c2=O)cc1 | x | x | x | x | -18.4%
Cc1ccc(-c2c(C3C4C=CCCC4(C)C(=O)N3Cc3ccccc3)ccc3ccccc23)cc1 (centres undefined) | -5.1% | u | u | x | x
Cc1ccc([C@H]2C[C@@H](O)[C@H](n3cc(C4CC4)nn3)CN2C(=O)c2cccs2)cc1 | x | x | x | x | -8.6%
CCCC(=O)NC(c1ccc(Cl)cc1)c1ccc2cccnc2c1O (centres undefined) | 20.8% | 2.82µM* | 2.24µM* | x | 4.4%
Fc1ccc(/C=N/NC(=S)Nc2ccc(Cl)cc2)cc1F | 20.8% | 1.41µM* | 0.708µM* | -4.3% | -3.8%
SMILES | Sfp inh | Gal4-VP16 FLuc | RORg inh | ALDH1A1 inh | PLK1 PBD inh
N[C@@H](CSCc1ccccc1)C(=O)O | x | x | x | 8.5%[13.5 µM] | x
O=S1(=O)CC(N2CC=CC2)CN1Cc1ccc(F)cc1 (centres undefined) | x | x | x | x | -22.4%
CN(C)c1ncc2nc(-c3ccccc3)c(=O)n(Cc3cccs3)c2n1 | 16.3% | -4.3% | -12.7% | u | x
CCNC(=O)C1(C)CCCN1C(=O)c1cnc2ccccc2n1 (centres undefined) | x | x | x | x | -6.1%
CCCCc1ccc(NC(=O)COc2ccc(C(=O)Nc3ccccc3OC)cc2)cc1 | 9.3% | -24.8% | -17.1% | 5.2% | x
Cc1cccc2cc(CN(CC3CCCO3)S(=O)(=O)c3ccccc3)c3nnnn3c12 (centres undefined) | -7.8% | -5.8% | -15.1% | u | x
O=C(NCc1ccccc1)C1CCN(S(=O)(=O)c2cc([N+](=O)[O-])ccc2Cl)CC1 | -1.0% | -24.7% | -6.5%[10 µM] | 25.1µM* | 0.3%
CCCC(=O)c1c[nH]c(C(=O)NCc2cccnc2)c1 | -11.7% | 1.8%[10 µM] | -1.2% | 28.2µM* | -8.4%
CC1CC=CC2C1C(=O)N(Cc1ccccc1)C2c1ccc(-c2ccoc2)cc1F (centres undefined) | -26.3% | u | u | x | x
CC1CCCCN1CCn1c(=S)[nH]c2ncccc2c1=O (centres undefined) | -21.2% | 2.1% | -24.3% | -10.9% | -4.2%
CCCC(=O)N1CCC1(C)C(=O)Nc1ccc2nccnc2c1 (centres undefined) | x | x | x | x | -6.5%
COc1ccccc1C(=O)N1CCC(N2CCN(c3ccccc3OC)CC2)CC1 | 89.1µM* | -6.9% | 1.3% | x | 6.2%
COc1ccc(OC)c(CN2C(=O)c3ccccc3C2c2nnnn2C(C)C)c1 (centres undefined) | x | x | x | x | -12.1%
CS(=O)(=O)Nc1ccccc1C(=O)NCCSc1ccccc1 | 7.3% | -13.1% | 29.4% | x | -4.4%
Cc1nn(C)c(Cl)c1NC(=O)OCc1ccc(F)cc1 | 4.3% | 1.78µM* | u | 4.1% | -8.7%
COC(=O)[C@@]1(Cc2ccccc2)[C@H]2c3cc(C(=O)N4CCCC4)n(Cc4ccccn4)c3C[C@H]2CN1C(=O)c1ccccc1 | -12.1% | 16.8% | -17.5% | -5.0% | x
O=C(c1ccco1)N1CCN(C(=O)c2cnn3c2NC(c2cccs2)CC3C(F)(F)F)CC1 (centres undefined) | 14.9% | -19.2% | 24.8% | -1.0% | -3.2%
COCc1cc(S(=O)c2ccc(Cl)cc2)nc(C)n1 (centres undefined) | 79.4µM* | u | 4.47µM* | 17.8µM* | 5.32µM*
CCCn1c(=S)[nH]c2cc(C(=O)N3CCN(c4ccccc4)CC3)ccc2c1=O | x | x | x | x | 0.7%
CCN(CC)S(=O)(=O)c1ccc(NC(=O)COC(=O)CNS(=O)(=O)/C=C/c2ccccc2)cc1 | 3.2% | -1.7% | -1.1% | 1µM* | -8.3%
Cc1ccc2c(c1)c1c3n2CCN[C@H]3CCC1 | -4.8% | -5.5% | -22.3% | 6.0% | x

Compound activity: PubChem, National Center for Advancing Translational Sciences (NCATS)
